In the library only some 1.1% were active in any assay of this set; here they are far more common.
APOBEC3G inh – blocks human APOBEC3G single-stranded DNA deamination; Q9HC16; recombinant A3G, ssDNA deamination FAM/TAMRA fluorescence; inhibition, % at 20 µM; 0.28% of 330,000 active; AID 493012;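 active = inhibition of at least 40% at 20 µM, with no more than 30% in the related APOBEC3A deaminase screen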;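 also: plate controls were DMSO wells with A3G for no effect and wells lacking A3G enzyme for full effect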
beta cell repl – induces beta-cell replication in MIN6 cells; MIN6 cells proliferation, ATPlite luminescence, 48 h; cells starved in 0.2% serum; 100% = growth in 10% serum; 0.29% of 330,000 active; AID 2380; proliferation, % at 10 µM;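 active = compounds whose signal lies at least 3.5 SD above the mean of all wells on their plate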;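 also: 0% = DMSO-treated cells in low-serum medium and 100% = 10% serum control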
Bfl-1 A1 inh – inhibitors of the anti-apoptotic protein A1, read as caspase activation | MEF A1-2A-BIM cells, Caspase-Glo 3/7 luminescence, 3 h; percent of clofoctol response, vehicle zero | caspase activation, % (no concentration beside the values) | 0.066% of 330,000 active | AID 2462;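 active = over half of replicate activation scores above 10%, or exactly half above 10 with the replicate mean above 10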
APOBEC3A inh – blocks human APOBEC3A ssDNA deamination. inhibition, % at 20 µM. 0.41% of 330,000 active. recombinant A3A, FAM/TAMRA ssDNA deamination fluorescence. AID 493011. P31941;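 active = at least 40% inhibition at 20 µM here, with at most 30% in a related deaminase screen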;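 also: plate controls were A3A with DMSO for no effect and wells lacking A3A enzyme for full effect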
Target sequence (P31941 whole entry, looked up): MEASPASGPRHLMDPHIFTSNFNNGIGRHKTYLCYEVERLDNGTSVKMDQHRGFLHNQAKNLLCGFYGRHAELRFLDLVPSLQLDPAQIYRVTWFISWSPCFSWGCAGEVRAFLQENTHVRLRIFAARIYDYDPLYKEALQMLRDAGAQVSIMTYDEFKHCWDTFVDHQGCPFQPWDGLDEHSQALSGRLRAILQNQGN
A3G conf – confirmation of human APOBEC3G DNA deaminase inhibitors; shares compounds with APOBEC3G inh; recombinant A3G ssDNA deaminase, UDG/FAM-TAMRA fluorescence; inhibition, % at 20 µM; 72% of 890 active; AID 493152;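 active = inhibition reaching a set limit in any replicate at 20 µM, the limit being 80% of the first screen's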
UDG A3G counter – inhibits E. coli UDG, flagging false APOBEC3G inhibitors. shares compounds with APOBEC3G inh. UDG counterscreen, FAM/TAMRA oligo fluorescence. inhibition, % at 20 µM. 710 tested, under 10 active;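 active = compounds giving 40% or more inhibition at 20 µM in any one of the three replicates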;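 also: plate controls were DMSO wells with UDG and oligo for no effect and DMSO wells lacking both for full effect; inhibitors lower the FAM signal released by uracil excision and alkaline cleavage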
Target sequence (P12295 whole entry, looked up): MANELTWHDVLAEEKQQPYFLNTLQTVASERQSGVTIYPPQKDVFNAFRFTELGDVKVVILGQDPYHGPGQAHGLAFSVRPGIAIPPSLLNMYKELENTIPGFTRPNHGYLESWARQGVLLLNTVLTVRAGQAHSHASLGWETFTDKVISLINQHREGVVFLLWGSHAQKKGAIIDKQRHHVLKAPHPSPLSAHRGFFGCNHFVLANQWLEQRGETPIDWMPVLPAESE
An asterisk follows results filed as active; x = not tested or not shown.

SMILES | APOBEC3G inh | beta cell repl | Bfl-1 A1 inh | APOBEC3A inh | A3G conf | UDG A3G counter
COc1ccc(N2CCN(C(=O)c3ccc(Br)o3)CC2)cc1 | -5 | -1 | 0 | -5 | x | x
CCOC(=O)c1c(NC(=O)c2ccccc2Br)sc2c1CCc1ccccc1-2 | 46* | 0 | 1 | 3 | 33* | -4
Cc1cc(C(F)(F)F)nc(CCNC(=O)C2CCC(=O)N(Cc3cccc(F)c3)C2)n1 (stereo not drawn) | -8 | -1 | 0 | -7 | x | x
COc1ccc(C(=O)NCCS(=O)(=O)N2CCc3ccccc3C2)cc1OC | -2 | 0 | 1 | -3 | x | x
Cc1ccccc1CNC(=O)c1ccccc1C | -2 | -2 | 0 | -1 | x | x
Oc1cc2c(cc1O)C1c3ccc(O)c(O)c3OCC1(O)C2 (stereo not drawn) | 61* | -6 | 0 | 2 | 69* | x
CCC(=O)Nc1nn(CC(C)C)c2nc3ccc(C)cc3cc12 | -8 | -1 | 0 | -2 | x | x
O=S(=O)(Cc1ccccc1)N=Nc1c(O)[nH]c2ccc(Br)cc12 | 51* | -1 | 1 | -1 | 68* | -3
CCCn1c(=O)c2ccccc2n2c(=S)[nH]nc12 | 53* | -4 | 0 | -9 | 69* | 2
Cc1ccccc1/C=N/n1c(-c2ccccn2)n[nH]c1=S | 72* | 3 | 0 | -5 | 98* | 1
S=c1[nH]nc(-c2ccccn2)n1/N=C/c1c(Cl)cccc1Cl | 71* | 0 | 0 | -1 | 93* | 0
COc1ccc(C(=O)C2CCCN(C(=O)c3ccc4cc[nH]c4c3)C2)c(C)c1 (stereo not drawn) | -4 | -3 | 1 | -7 | x | x
O=C(O)CC1c2ccccc2CCN1S(=O)(=O)c1cccs1 (stereo not drawn) | -8 | 0 | 1 | -1 | x | x
O=C(O)COc1ccccc1/C=N/NC(=O)Cc1csc(Nc2cccc(C(F)(F)F)c2)n1 | 55* | -2 | 0 | -1 | 15 | -4
CC(=O)N1CCN(c2ccc(NC(=O)c3cccc([N+](=O)[O-])c3)cc2)CC1 | -25 | -4 | -1 | -3 | x | x
O=C(OCc1cc(=O)n2c(n1)sc1ccccc12)c1cccc(O)c1 | 11 | 1 | 0 | 22 | x | x
CCCCn1c(Cc2ccccc2)n[nH]c1=S | 28 | -2 | x | -4 | x | x
O=C(CSc1nnc(CNC(=O)c2ccco2)o1)Nc1cccc(Cl)c1 | -5 | 0 | -1 | -1 | x | x
S=c1[nH]nc(C2CCCCC2)n1/N=C/c1ccccn1 | 51* | -3 | 0 | -4 | 79* | 4
Cc1ccccc1NC(=O)Cn1nnc2ccccc21 | 50* | -1 | 0 | -3 | -8 | -6
N/C(=N\c1nc2ccccc2o1)NC(=O)c1ccccc1 | 61* | -2 | -3 | 0 | -2 | 1
CSc1ccc(/C=N/n2c(Cc3ccc(Br)cc3)n[nH]c2=S)cc1 | -7 | -6 | 0 | -1 | x | x
COc1ccc(-c2cc(C(=O)N3CCN(c4cccc(C)c4C)CC3)c3ccccc3n2)cc1OC | -7 | -7 | 0 | -4 | x | x
O=C(c1ccccc1)N1CCCc2ccccc21 | -5 | 0 | -1 | -4 | x | x
Cc1csc(SCC(=O)Nc2sc3c(c2C#N)CCC3)n1 | 42* | -3 | -1 | 6 | 7 | x
SMILES | APOBEC3G inh | beta cell repl | Bfl-1 A1 inh | APOBEC3A inh | A3G conf | UDG A3G counter
Oc1ccc(N=Nc2ccccc2-c2nn[nH]n2)c(O)c1 | -5 | 0 | -1 | 12 | x | x
CC1(C)OC(=O)C(=Cc2ccc(-c3ccc(S(N)(=O)=O)cc3)o2)C(=O)O1 | 40* | 1 | 6.1* | 18 | 47* | x
COc1cccc(/C=N/n2c(-c3cc(C)[nH]n3)n[nH]c2=S)c1O | 53* | -2 | 1 | -4 | 85* | 6
O=C(O)COc1ccccc1/C=N/NC(=O)Cc1ccccc1 | -8 | -2 | 0 | -10 | x | x
CCN1C(=NCc2ccco2)N[C@@H](c2cccc(C(F)(F)F)c2)C(C(=O)OC)=C1C | 16 | -6 | 1 | 25 | x | x
COc1ccc(S(=O)(=O)Cc2ccc(C(=O)N3CCc4ccccc4C3)o2)cc1 | -4 | 6 | 0 | 3 | x | x
O=C(CSc1nnc(-c2cccnc2)n1-c1ccccc1)N1CCN(c2ccc(F)cc2)CC1 | -6 | 0 | 0 | -2 | x | x
CCOc1ccccc1N(CC(=O)NC1CCCCC1)S(=O)(=O)c1ccccc1 | -6 | 0 | -1 | -2 | x | x
Oc1ccc(/C=N/n2c(COc3ccccc3)n[nH]c2=S)cc1O | 43* | -3 | -1 | -8 | 77* | -2
N#Cc1cccc(N=c2ssnc2Cl)c1 | 74* | -5 | x | 2 | 88* | -3
Cc1cc(C(=O)Nc2ccc3c(c2)CCC3)ccc1[N+](=O)[O-] | 4 | -3 | -1 | -1 | x | x
O=C(CN1C(=O)COc2ccc(S(=O)(=O)N3CCCCC3)cc21)NCc1ccc(Cl)cc1 | -3 | -2 | 0 | -2 | x | x
CCOc1ccc(NC(=O)CN(C)CC(=O)Nc2cc(Cl)ccc2C#N)cc1OCC | 91* | -1 | 0 | 3 | 4 | x
Clc1ccc(Cl)c(-c2nn3c(COc4ccccc4)nnc3s2)c1 | 46* | 0 | 1 | 7 | 51* | 3
C(=N/N1CCN(c2ccccc2)CC1)/c1ccncc1 | 43* | 0 | -1 | -3 | -7 | -4
CCc1ccc(/C=N\NC(=O)c2ccc(Br)o2)s1 | -5 | 0 | -4 | -2 | x | x
C[C@H]1c2cccc(O)c2C(=O)C2C(=O)C3(O)C(=O)C(C(N)=O)C(=O)[C@@H](N(C)C)[C@@H]3[C@@H](O)[C@@H]21 (stereo partly drawn) | -1 | 1 | x | 2 | x | x
O=C1CSc2ccc(C(=O)Nc3cccc(S(=O)(=O)Nc4ccc(Br)cc4)c3)cc2N1 | 49* | -6 | -1 | -4 | 5 | 1
Cc1cc(C(=O)OCC(=O)N(C)c2c(N)n(Cc3ccccc3)c(=O)[nH]c2=O)c(C)n1-c1ccccc1 | -1 | -3 | 1 | -1 | x | x
CC(/C=N/n1c(-c2ccccn2)n[nH]c1=S)=C\c1ccccc1 | 51* | -3 | 1 | 2 | 37* | 2
CCOC(=O)CSc1n[nH]c(=S)s1 | 87* | 6 | 0 | -2 | 72* | -1
CCOC(=O)c1sc(=S)n(-c2cc(OC)ccc2OC)c1N | 60* | -3 | 0 | 3 | 27 | x
CN(C(=O)COC(=O)c1ccc2c(c1)OCO2)C1CCCCC1 | -4 | -3 | 0 | -2 | x | x
Cc1cccc(OCCNC(=O)c2ncn[nH]2)c1 | -4 | 2 | 0 | -2 | x | x
CC1(C)Cc2c(C#N)c(SCC(=O)O)nc(N3CCOCC3)c2CO1 | 61* | 3 | 1 | -3 | -9 | -7
S=c1cnc2ccccc2[nH]1 | 62* | 3 | 2 | -5 | 84* | 3
CCCOc1cccc(C2C(C(=O)c3ccc(C)o3)=C(O)C(=O)N2c2nc(C)c(C(C)=O)s2)c1 (stereo not drawn) | -3 | -3 | 0 | 3 | x | x
CCOC(=O)c1ccc(NC(=S)N2CCN(C(=O)C3CCCO3)CC2)cc1 (stereo not drawn) | 0 | 0 | 0 | 2 | x | x
CCC(Sc1nc(N)cc(N)n1)C(=O)O (stereo not drawn) | 44* | 1 | 1 | 2 | 4 | x
